This is a sample that favours compounds with a hit; in the whole collection about 18% have one here.
TDP1 block = TDP1 (human) enzyme inhibition; Q9NUW8; recombinant TDP1, AlphaScreen DNA substrate cleavage; actives 0.28% (n = 350,000); Potency, µM (titrated, usually from 130 µM), without a hit: top-dose activity change, negative = inhibition, hits mostly inhibitors; further: potency means the concentration at half of the fitted maximal effect; nearly all actives have a fitted effect of over 40% in size
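Signal: AlphaScreen proximity between streptavidin donor and anti-FITC acceptor beads on intact substrate. Reaction: Tdp1 1 nM, substrate 15 nM final, 5 min RT after 15 min compound preincubation.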
Six1-Eya2 inh = blocks human Six1 binding to Eya2 | Q15475+O00167 | AlphaScreen GST-Six1/His-Eya2 binding, biochemical; stronger effect = lower value | activity change, % (test concentration not listed) | actives 0.56% (n = 360,000) | AID 651725; in the data active means activity change below about -65%; inconclusive means mostly about -30% to -63%
Target sequence (O00167 whole entry, looked up): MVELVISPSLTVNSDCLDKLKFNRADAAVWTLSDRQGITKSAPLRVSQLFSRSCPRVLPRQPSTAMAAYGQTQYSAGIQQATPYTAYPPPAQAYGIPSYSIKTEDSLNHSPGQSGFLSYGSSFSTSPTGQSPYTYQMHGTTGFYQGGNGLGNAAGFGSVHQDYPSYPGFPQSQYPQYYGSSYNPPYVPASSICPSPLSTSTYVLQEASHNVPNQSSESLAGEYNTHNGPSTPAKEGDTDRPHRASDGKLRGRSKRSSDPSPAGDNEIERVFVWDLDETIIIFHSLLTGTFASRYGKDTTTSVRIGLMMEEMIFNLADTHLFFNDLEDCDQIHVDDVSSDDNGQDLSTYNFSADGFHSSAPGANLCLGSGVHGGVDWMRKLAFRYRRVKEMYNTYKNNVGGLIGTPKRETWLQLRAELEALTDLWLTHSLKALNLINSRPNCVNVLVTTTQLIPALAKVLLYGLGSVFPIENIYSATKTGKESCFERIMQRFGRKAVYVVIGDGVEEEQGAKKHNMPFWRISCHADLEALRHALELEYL
Target sequence (Q15475 whole entry, looked up): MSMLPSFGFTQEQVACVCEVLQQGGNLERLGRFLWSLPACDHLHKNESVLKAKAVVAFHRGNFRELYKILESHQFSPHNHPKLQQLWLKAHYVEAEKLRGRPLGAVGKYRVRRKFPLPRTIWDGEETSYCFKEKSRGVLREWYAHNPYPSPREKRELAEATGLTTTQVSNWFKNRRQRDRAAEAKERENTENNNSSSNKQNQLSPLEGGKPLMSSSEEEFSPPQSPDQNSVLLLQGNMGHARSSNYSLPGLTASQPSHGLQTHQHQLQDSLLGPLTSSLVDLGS
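AlphaScreen with GST-Six1 and His-Eya2 (5X mix: 250 nM and 500 nM), glutathione donor and nickel acceptor beads; buffer 50 mM Tris pH 8.0, 300 mM NaCl, 1 mM TCEP; 1 h at 37 C in the dark.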
TDP1 cell noCPT = qHTS for Inhibitors of human tyrosyl-DNA phosphodiesterase 1 (TDP1): qHTS in cells in absence of CPT; Potency, µM (series often up to 46.2 µM), for inactives: at the top dose activity change, negative = growth inhibition, most hits filed as inhibitors; actives 15% (n = 420,000); DT40 Tdp1-/- hTDP1 cells, no CPT, ATP luminescence, 48 h; further: potency means the concentration at half of the fitted maximal effect; nearly all actives have a fitted effect of over 55% in size
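Compound effects on proliferation are scored in DT40 Tdp1-/-;hTDP1 cells in the absence of CPT. ATP levels (CellTiter-Glo luminescence) are recorded after a ≥48 hr, 37 °C incubation.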
CtBP-E1A inh = blocks the CtBP interaction with E1A | AlphaScreen GST-E1A/His-CtBP binding, 1536-well; stronger effect = lower value | activity change, % (no concentration beside the values) | actives 0.49% (n = 340,000); in the data active means activity change below about -65%; inconclusive means mostly about -30% to -63%
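AlphaScreen with 125 nM GST-E1A and 125 nM His-CtBP (5X stocks) in Tris pH 8.0, 300 mM NaCl, BSA, Tween 20, TCEP. Compounds preincubated 2 h at 37 deg C, then glutathione donor/nickel acceptor beads added for 1 h at 37 deg C in dark.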
IL-1B inflam inh = inflammasome signaling inhibition, IL-1 beta readout; AID 743279; activity change, % at 57.5 µM; THP-1 LPS/ATP IL-1B secretion, AlphaLISA, 16 h; stronger effect = lower value; actives 4.7% (n = 360,000); in the data active means activity change below about -50%; inconclusive means mostly about -30% to -49%
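Secreted IL-1B measured by AlphaLISA bead assay after 16 h compound exposure of THP-1 cells; compounds (final up to 57.5 uM) added 1 h before LPS (250 ng/mL) and ATP (1.25 mM) stimulation; lower signal means less secretion.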
TDP1 cell CPT = DT40-hTDP1 cell growth loss with CPT; chicken DT40 Tdp1-/-;hTDP1 cells + 20 nM CPT, ATP luminescence, 48 h; Potency, µM (series often up to 46.2 µM), inactives show top-dose activity change, negative = growth inhibition, actives largely listed as inhibitors; actives 12% (n = 420,000); further: potency means the concentration at half of the fitted maximal effect; nearly all actives have a fitted effect of over 55% in size
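Chicken DT40 Tdp1-/- cells stably complemented with human TDP1 were seeded at 400 cells/well in medium containing 20 nM camptothecin, exposed to pin-transferred compounds, and grown at 37 °C for at least 48 hr. Viability was read as ATP luminescence.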
* hit, by the source's call; ? = inconclusive; . = not tested or not shown; ! = not active in a repeat; [ ] = dose if it differs, or a comment. Unless noted, the call rests on the fitted dose curve; in most records, active means well fitted curve in the direction sought with a large enough effect; inconclusive means small, poorly fitted or top-dose-only effect, or another doubt; inactive means no such curve, though single readings can be large; an effect the other way counts as inactive or inconclusive. On the % scale 0 is the no-effect control and ±100 the full control effect.

SMILES | TDP1 block | Six1-Eya2 inh | TDP1 cell noCPT | CtBP-E1A inh | IL-1B inflam inh | TDP1 cell CPT
O=C(NC(=S)Nc1ccc(N2CCOCC2)c(Cl)c1)c1cncc(Br)c1 | 2% | -3 | -34% | 1 | 14 | -3%
C#CCOCCOCCOCCNc1nc(N2CCN(C(=O)CCCCCCCCCCNC(=O)Cn3cc(C[C@@H](C)O)nn3)CC2)nc(N2CCN(C(=O)CCCCCCCCCCNC(=O)[C@@H](CCSC)n3cc(CCO)nn3)CC2)n1 | 1% | 2 | 10µM* | -1 | 2 | ?
COc1ccc(-c2cc(C)no2)cc1S(=O)(=O)NCc1ccc(OC(C)C)cc1 | 2% | -2 | 18µM*! | 0 | 49 | ?
Cc1ccc2nc(-c3ccccn3)c(NC3CCCC3)n2c1 | 3% | ? | 0.33µM* | -73* | -14 | 1.3µM*
CCN1C(=O)[C@@H]2[C@@H](c3ccc(SC4CCCCC4)cc3)N3CCC[C@@]3(C(=O)OC)[C@@H]2C1=O | 5% | -13 | 21µM* | . | -2 | ?
Cc1ccc(S(=O)(=O)C2(C(=O)Nc3ccc(C)c(Cl)c3)CC2)cc1 | -5% | . | ? | . | . | -22%
CN1c2ccccc2C(C)(C)C12CC(CCl)=NO2 (centres undefined) | 9% | 2 | 21µM* | -7 | -12 | 16µM*
CC(=O)N1CCCc2cc(S(=O)(=O)N3CCCC3)ccc21 | 1% | 12 | 6% | -1 | 26 | 3%
O=C1CCC(=O)N1OCCOc1ccc2c(c1)CCC2 | 7% | 0 | -9% | -4 | 3 | -13%
COc1ccc(-c2cc(C(=O)N3CCOCC3)no2)cc1 | 12% | 5 | -10% | 2 | -2 | 5%
COc1cccc(OCC(O)CNC2CCCC2)c1 (centres undefined) | . | 9 | -9% | . | -15 | 1%
Nc1ccc(S(=O)(=O)Nc2nc(-c3ccccc3)cc(-c3ccccc3O)n2)cc1 | . | -21 | -16% | -5 | 17 | -24%
Cc1cc2oc(=O)cc(CN(Cc3ccccc3)Cc3ccccc3)c2cc1Cl | . | 2 | ? | 6 | 54 | ?
CCn1cc(C(=O)O)c(=O)c2cc(F)c(N3CCN(C(=S)NC(=O)c4ccccc4F)CC3)cc21 | 4% | 5 | 15µM* | 7 | -12 | -20%
COc1cccc(CN2C(=O)C(C)Oc3ccccc32)c1 (centres undefined) | . | 6 | -4% | 1 | 12 | -8%
CCC(NC(=O)N(Cc1ccccc1)Cc1ccc2c(c1)OCO2)(C(F)(F)F)C(F)(F)F | 2% | 4 | -20% | -1 | -11 | -5%
COc1ccc(N2CCN(C(=O)C3CCN(S(=O)(=O)c4cccc5nonc45)CC3)CC2)cc1 | 4% | . | 16µM* | . | . | ?
CCOc1cc2[nH]c(=S)n(CCCOC)c(=O)c2cc1OCC | 3% | -2 | ? | -6 | 4 | -6%
CCOC(=O)Cc1nnc(NCc2ccccc2)c2ccccc12 | . | -6 | -1% | 6 | 0 | -26%
CCCCCOc1ccc(Br)cc1/C(C)=N/NC1=NCCN1 | 4% | -11 | 4.6µM* | -15 | -103* | 5.8µM*
CC(C)CN(C(=O)CN(C)CC(=O)Nc1ccc(Cl)c(C(F)(F)F)c1)c1c(N)n(CC(C)C)c(=O)[nH]c1=O | -1% | -5 | 18µM* | 8 | -66* | ?
COc1ccc(CNCC(O)(c2ccccc2)c2ccc(F)cc2)cc1 (centres undefined) | . | 0 | 15µM* | 12 | -89* | 21µM*
COc1ccc(S(=O)(=O)N(Cc2ccccc2)Cc2nc(-c3ccccc3)no2)cc1 | 2% | 5 | 18µM* | 1 | -16 | 15µM*
CC1=C(C(=O)N(C)C)CC(CC(=O)NC2CCCCC2)C(=O)N1Cc1ccc(F)cc1 (centres undefined) | . | -1 | -25% | 6 | 17 | -2%
COc1ccc(NC(=O)C2CCN(S(=O)(=O)c3cc(-c4noc(C)n4)ccc3C)CC2)cc1 | 4% | . | ? | . | . | -27%
SMILES | TDP1 block | Six1-Eya2 inh | TDP1 cell noCPT | CtBP-E1A inh | IL-1B inflam inh | TDP1 cell CPT
Cc1ccc(C(=O)Nc2cccc(-c3nc(CNC(=O)c4cccc(N(C)C)c4)c(C)o3)c2)s1 | . | . | 16µM* | . | . | 4%[9.04 µM]
COc1ccccc1-c1ncn(Cc2cccc(-c3ccccc3)c2)c1-c1ccco1 | . | -28 | 16µM* | 1 | ? | 26µM*
COc1ccccc1NC(=O)Nc1ccnn1C1CCN(C(=O)c2cccnc2)CC1 | 5% | 3 | -6% | . | 5 | -2%
CC(=O)c1nn(-c2cccc(Br)c2)cc1C(=O)c1ccc(Cl)cc1 | 1% | 4 | 7.3µM* | 0 | 12 | ?
CCc1nc2ccccc2c(C(=O)NCc2ccccc2)c1C | 6% | 8 | -1% | 5 | 6 | -8%
CCc1cc(=O)[nH]c(SCC(=O)N2CCOCC2)n1 | -8%[0.505 µM] | 2 | -7% | 13 | 5 | -30%
COc1ccc(F)cc1-c1cc(C(=O)NCc2ccccc2)[nH]n1 | . | 1 | ? | 1 | -67* | -22%
O=C(c1cnsn1)N1CCCC(Nc2ccc(F)c(F)c2)C1 (centres undefined) | 1% | 3 | 3% | 1 | -3 | -13%
CCCn1c(C)cc(/C=C(\C#N)C(=O)O)c1C | 0% | 3 | 10% | -8 | -10 | 8%
COC(=O)c1ccc(C2C(C#N)=C(N)Oc3cc(N)ccc32)cc1 (centres undefined) | . | 0 | -3% | -5 | -14 | 0.92µM*
CCOC(=O)CNC(=O)CSc1ccc(-c2nc3ccccc3[nH]2)cn1 | . | -7 | ? | -3 | ? | -19%
COc1ccccc1-c1ncn(Cc2cccc(-c3ccccc3)c2)c1-c1cc(C)cc(C)c1 | . | -6 | 15µM* | 21 | . | ?
CCCCCCCCCCCCCCCC(=O)Nc1ccn(C2OC(CO)C(O)C2O)c(=O)n1 (centres undefined) | . | -3 | 0.73µM* | 4 | 30 | 0.65µM*
O=C(CCc1ccccc1)NCCS(=O)(=O)N1CCN(c2ccccc2)CC1 | -6%[0.505 µM] | 5 | -25% | 1 | 27 | 7%
CC(C)c1ccc(NC(=O)C(c2ccc3c(c2)OCO3)N2CCN(C(=O)c3ccco3)CC2)cc1 (centres undefined) | 9% | -23 | ? | -7 | -24 | ?
CCOC(=O)CCNC(=O)N1CCC(CCOc2ccccc2)(C(=O)OCC)CC1 | . | 7 | -8% | 5 | 32 | 9%
Nc1c(C(=O)Nc2ccc3c(c2)OCCO3)nnn1Cc1cccc(Br)c1 | 2% | -15 | 23µM* | -3 | -51* | ?
CC[C@]12c3[nH]c4ccc(Cl)cc4c3CCN1C(=O)[C@@H](CC(=O)NCCCN(C)C)C[C@@H]2C(=O)N1CCN(C(=O)c2ccco2)CC1 | 0%[56.1 µM] | -1 | -8% | 0 | 24 | 10%
COc1c(O)cc(O)cc1O | 20µM* | . | -19% | . | . | -18%
O=Cc1ccc(-c2cccc([N+](=O)[O-])c2)o1 | 6% | -19 | ? | 3 | -4 | -18%
